Screening results deposited in PubChem BioAssay by National Center for Advancing Translational Sciences (NCATS).
Compounds with a hit are over-represented: about 3.3% of the library has one in this group of screens.
15-hLO inh: inhibitors of human 15-lipoxygenase (ALOX15) | P16050 | purified 15hLO-1, xylenol orange hydroperoxide absorbance | Potency, µM (series often up to 57.1 µM), hits mostly inhibitors | 1.4% of 74,000 active; also: nearly all actives have a fitted effect of over 55% in size
Target sequence (P16050 whole entry, looked up): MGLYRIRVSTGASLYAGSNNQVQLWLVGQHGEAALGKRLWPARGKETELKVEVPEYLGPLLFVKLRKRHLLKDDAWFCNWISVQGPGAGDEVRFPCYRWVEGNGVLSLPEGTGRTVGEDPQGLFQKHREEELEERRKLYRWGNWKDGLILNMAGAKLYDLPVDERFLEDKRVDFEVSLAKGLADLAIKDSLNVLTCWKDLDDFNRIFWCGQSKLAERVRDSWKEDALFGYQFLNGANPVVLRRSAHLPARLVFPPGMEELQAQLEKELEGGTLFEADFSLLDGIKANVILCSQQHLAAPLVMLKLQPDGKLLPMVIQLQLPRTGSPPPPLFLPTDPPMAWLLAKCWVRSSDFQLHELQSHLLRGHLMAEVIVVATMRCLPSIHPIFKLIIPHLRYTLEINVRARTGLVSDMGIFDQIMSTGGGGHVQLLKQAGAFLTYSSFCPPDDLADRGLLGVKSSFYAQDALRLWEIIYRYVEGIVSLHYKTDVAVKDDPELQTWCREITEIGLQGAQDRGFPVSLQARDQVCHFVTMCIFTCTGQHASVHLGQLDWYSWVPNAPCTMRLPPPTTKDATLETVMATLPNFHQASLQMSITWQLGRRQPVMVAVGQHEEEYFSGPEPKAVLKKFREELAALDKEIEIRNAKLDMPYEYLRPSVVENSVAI
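Hydroperoxide formed from arachidonic acid (50 uM) by purified human 15hLO-1 (40 nM) oxidizes ferrous iron, and the ferric-xylenol orange complex is read at 573 versus 405 nm. Compounds were preincubated 15 min; reaction ran 6 min at room temperature.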
Tau filament bind: binds recombinant human tau filaments; P10636; recombinant tau filaments, thioflavin S fluorescence, 15 h; filaments grown with octadecylsulfate alongside compound; Potency, µM (highest dose often 57.1 µM); 2% of 71,000 active;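 also: actives lower thioflavin S fluorescence by blocking filaments or displacing dye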
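Recombinant tau protein (human, 1 uM final) plus 30 uM ODS in HEPES pH 7.4 with NaCl, DTT and thioflavine S. Compound present from the start; fluorescence at 510 nm after 15 h, 37 C.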
Pol III holo inh: inhibitors of bacterial DNA polymerase III holoenzyme; reconstituted DNA polymerase III holoenzyme replication, biochemical; Potency, µM (series often up to 57.1 µM); 0.25% of 71,000 active; AID 603
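Reconstituted *E. coli* holoenzyme (0.35 nM Pol III, 1 nM beta, 154 nM SSB, 2 nM primase) was preincubated with compound for 15 min at RT. Synthesis on 1.4 nM ssM13Gori ran 35 min, then was stopped with PicoGreen/EDTA and read as dsDNA fluorescence.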
BRCT inh red: disrupts BRCA1 BRCT binding to phosphoprotein, red fluorophore readout; Potency, µM (top dose mostly 76.9 µM), hits mostly inhibitors; AID 892; P38398; BRCT-phosphopeptide binding, red fluorescence polarization; 0.03% of 75,000 active
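Fluorescence polarization: 100 nM His-tagged BRCA1 BRCT with 100 nM TAMRA-labelled phospho-BACH1 decapeptide, phosphate buffer pH 7.3 with 150 mM NaCl, DTT, 0.01% Tween 20; 12 min RT. Binding inhibition seen as FP decrease.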
BRCT PPI green: inhibitors of human BRCA1 BRCT-phosphoprotein interaction (green fluorophore) | P38398 | BRCA1 BRCT-phosphopeptide binding, green fluorescence polarization | Potency, µM (doses to about 76.9 µM), most hits filed as inhibitors | 0.05% of 75,000 active | AID 875
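Compounds were incubated for 12 min at room temperature with a complex of 100 nM fluorescein-tagged pBACH1 decapeptide and 250 nM His-tagged BRCT protein. Buffer was phosphate pH 7.3 with EDTA, DTT and Tween 20. Disruption of binding lowers the polarization signal.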
TsaE inh: YjeE (TsaE) inhibition, E. coli; P0AF67; purified YjeE enzyme, qHTS inhibition assay; Potency, µM; 0.05% of 71,000 active
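Fluorescence polarization of a BODIPY Texas Red–ADP probe (2 uM) bound to purified YjeE (10 uM) was read after 15 min room-temperature incubation with compounds. Loss of polarization marks inhibitors; ADP serves as titrated control.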
A number is an active result; i = inactive; ? = inconclusive; nt = not tested or not shown; ! = not confirmed by another sample; [ ] = another dose, or the depositor's remark. Calls follow the shape of the dose curve; as a rule, active = well fitted curve in the direction sought with a large enough effect; inconclusive = small, poorly fitted or top-dose-only effect, or another doubt; inactive = no such curve, though single readings can be large; an effect the other way counts as inactive or inconclusive.

SMILES	15-hLO inh	Tau filament bind	Pol III holo inh	BRCT inh red	BRCT PPI green	TsaE inh
COc1ccc(OCC(=O)c2c(O)c3ccccc3oc2=O)cc1	?	i	i	i	i	i
C=CC(C1=CC(=O)C(OC)=C(OC)C1=O)c1ccccc1 (stereo unspecified)	?	nt	nt	i	i	nt
O=C(O)CCCNc1cc(N2CCC3(CC2)OCCO3)c2noc3c2c1C(=O)c1ccccc1-3	?	15.8µM	3.16µM	?	i	i
CCCCCCCCCCCCCCCC(=O)OC(CO)CO	i	nt	nt	i	i	nt
COc1ccc(O)c(/C=c2/sc3nc4cc(C)c(C)cc4n3c2=O)c1	?	i	i	i	i	i
CN(C)CC(C)(C)CN1c2ccccc2Sc2ccccc21	i[11.4 µM]	i[11.4 µM]	i[11.4 µM]	i[15.4 µM]	i[15.4 µM]	i
COC(=O)C1CC1C(NC(=O)[C@@H]1CCCN1)c1ccccc1 (stereo partly specified)	nt	i	i	i	i	i
C=CC(C1=CC(=O)C(OC)=CC1=O)c1ccccc1 (stereo unspecified)	3.16µM	nt	nt	i	i[3.08 µM]	nt
c1cncc(-c2cc(NCc3cccs3)ncn2)c1	25.1µM	i	i	i	i	i
CCCCC/C=C\C[C@H](O)/C=C\c1cccc(C[C@H](O)CCCCO)n1	20µM	i	i	i	i	i
COCCCCC(=NOCCN)c1ccc(C(F)(F)F)cc1	i	31.6µM!	i	i	i	i
CCN1C(=O)[C@H]2[C@H]3[C@H](O)[C@H](O)C/C(=N/O[C@@H](C)CN4CCCc5nc(C)c(C)cc54)[C@@H]3CC[C@@H]2C1=O	i[11.4 µM]	nt	nt	i[15.4 µM]	i[15.4 µM]	nt
O=C(Nc1ccc(Nc2ccccc2)cc1)C1CC1	i	10µM	i	i	i	i
Cc1ccc2c(c1)c1c(n2CC(O)Cn2c(C)nc3ccccc32)C(=O)CCC1 (stereo unspecified)	i	i	i	i	i	i
COc1ccc2[nH]cc(CCNc3nc(-c4c(C)noc4C)nc4ccccc34)c2c1	?	i	i	i	i	i
CCCCn1c(=NC(=O)c2ccco2)c(C(=O)OCC)cc2c(=O)n3ccccc3nc21	i	7.9µM	i	i	i	i
CC(C)(C)c1ccc(O)c(CN(Cc2cc(C(C)(C)C)ccc2O)C2CCCCC2)c1	i[11.4 µM]	i[11.4 µM]	i[11.4 µM]	i[15.4 µM]	i[15.4 µM]	i
Cc1cc(-c2ccc(N=Nc3cc(S(=O)(=O)O)c4ccccc4c3N)c(C)c2)ccc1N=Nc1cc(S(=O)(=O)O)c2ccccc2c1N	0.4µM	0.02µM	?	i	i	i
N[C@H]1[C@@H](C(=O)O)[C@H]2C=C[C@H]1C2	i[11.4 µM]	i[11.4 µM]	i[11.4 µM]	i[15.4 µM]	i[15.4 µM]	i
CCOC(=O)c1cccc(NC(=O)CSc2nnc(COc3ccccc3)n2CC)c1	i	i	i	i	i	i
OC[C@@H](O)CNc1ncnc2ccccc12	i[11.4 µM]	i[11.4 µM]	i[11.4 µM]	i[15.4 µM]	i[15.4 µM]	i
CCOC(=O)N1CCN(c2cc(NCCC(=O)O)c3c4c(onc24)-c2ccccc2C3=O)CC1	i	12.6µM	i	i	i	i
NCCOB(c1ccccc1)c1ccccc1	0.631µM	i	i	i	i	?
O=C(C1COc2ccccc2O1)N1CCc2ccccc21 (stereo unspecified)	16µM	i	?	i	i	i
CS(=O)(=O)N1CCC2(CCCN(C(=O)Nc3cccc(F)c3)C2)CC1	?	i	i	i	i	i
C(=N\n1cnnc1)/c1ccc2ncccc2c1	i	12.6µM	i	i	i	i
COc1nc(C#N)nc(N(C)C)n1	i	12.6µM	i	i	i	i
Cc1cc(C)c2nc3s/c(=C/c4ccc5c(c4)n(C)c(=O)n5C)c(=O)n3c2c1	i	25µM	i	i	i	i
CCOc1ccc(OCC(=O)c2c(O)c3ccccc3oc2=O)cc1	16µM	i	i	i	i	i
